# In PubChem BioAssay:
# The source made the active and inactive calls. Unless noted, no stated cut-off is given here; in the data, active means inhibition above about 80%; inactive means the rest.
# Legend:
# [1] = growth inhibition, single agents and combos, CRL2098, cell-based, BGB or cisplatin IC20 combos, synergistic combos for chromothripsis tumors (AID 1671454); conditions: CRL2098 osteosarcoma cells, drug combinations, stronger effect = higher value;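 further: cells exposed for 96 h before readout; 0% = vehicle DMSO and 100% = killing by high DMSO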
# [2] = growth inhibition, single agents and combos, HD-MB03, cell-based, BGB or cisplatin IC20 combos, synergistic combos for chromothripsis tumors (AID 1671455; in the data active means inhibition above about 83%;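 further: 0% = vehicle DMSO and 100% = high DMSO as cytotoxic control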); conditions: HD-MB03 medulloblastoma cells, stronger effect = higher value
# [3] = growth inhibition, single agents and combos, UWB1.289, cell-based, BGB or cisplatin combos, synergistic combos for chromothripsis tumors (AID 1671456); conditions: UWB1.289 ovarian carcinoma cells, stronger effect = higher value;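 further: cells exposed to compound for four days; 0% = vehicle DMSO and 100% = killing by high DMSO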
# [4] = growth inhibition, single agents and combos, LFS_MB_2R, cell-based, cisplatin combos, synergistic combos for chromothripsis tumors (AID 1671457); conditions: LFS_MB_2R medulloblastoma cells, stronger effect = higher value;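 further: cells exposed to compound for four days before readout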
# [5] = growth inhibition, MDA-MB-436, cell-based, BGB or cisplatin combos, synergistic combos for chromothripsis tumors (AID 1671458; call rule not given here;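 further: cells exposed for 96 hours; 0% = vehicle DMSO and 100% = killing by high DMSO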); conditions: MDA-MB-436 breast carcinoma growth inhibition, drug combinations, stronger effect = higher value
# [6] = UWB1.289_BRCA1 ovarian cancer growth, cell-based, BGB or cisplatin combinations (AID 1671459); conditions: UWB1.289 BRCA1 ovarian carcinoma, drug combinations, stronger effect = higher value
# [7] = drug combination toxicity in non-malignant astrocytes – cell-based, BGB or cisplatin IC20 combos, cytotoxicity control for chromothriptic childhood tumor combination screen (AID 1671460); conditions: Human astrocytes, viability inhibition, drug combinations, at 0.5 µM, stronger effect = higher value;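 further: cells exposed to compounds for 96 hours before viability readout; 0% = vehicle and 100% = killing control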
# [8] = BT084 cell growth, single and combined drugs, ICGC_MB145, cisplatin and BGB IC40 combos (AID 1671461); conditions: BT084 medulloblastoma cells, drug combinations, stronger effect = higher value;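 further: cells exposed to drugs for 96 hours; 0% = vehicle DMSO and 100% = high DMSO full killing control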
# [9] = RCMB18 cell growth, single agent and combined, cisplatin and BGB IC40 combos (AID 1671462); conditions: RCMB18 medulloblastoma cells, stronger effect = higher value;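 further: cells exposed to compound for four days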
# [10] = CRL1545 cell growth, single agent and combined, cisplatin and BGB IC20 combos (AID 1671464); conditions: CRL1545 osteosarcoma cells, stronger effect = higher value;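 further: cells exposed to compound for 96 hours before readout; 0% = vehicle DMSO and 100% = high DMSO killing control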
# [11] = growth inhibition, single agent or in combination, cell-based, chromothripsis tumors, cisplatin or BGB combos (AID 1671449); conditions: LFS_MB_P medulloblastoma cells;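 further: cells exposed for 96 hours; 0% = vehicle DMSO and 100% = killing by high DMSO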
# [12] = growth inhibition, single agent and combos, cell-based, chromothripsis tumors, cisplatin or BGB combos (AID 1671450); conditions: HDN33 neuroblastoma cells, stronger effect = higher value;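 further: cells exposed to compound for four days; 0% = vehicle DMSO and 100% = cell killing by high DMSO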
# [13] = growth inhibition, single agents and combos, ICB984, cell-based, cisplatin or BGB combos, synergistic combos for chromothripsis tumors (AID 1671451; call rule not given here;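 further: cells exposed for 96 hours before readout; 0% = vehicle DMSO and 100% = killing by high DMSO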); conditions: ICB984 medulloblastoma cells, drug combinations, stronger effect = higher value
# [14] = growth inhibition, single agents and combos, LFS_MB_1R, cell-based, cisplatin or BGB combos, synergistic combos for chromothripsis tumors (AID 1671452); conditions: LFS_MB_1R medulloblastoma cells, stronger effect = higher value;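 further: cells exposed for 96 hours before readout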
# [15] = growth inhibition, single agents and combos, HTB85, cell-based, BGB or cisplatin IC20 combos, synergistic combos for chromothripsis tumors (AID 1671453); conditions: HTB85 osteosarcoma cells, drug combinations, stronger effect = higher value;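 further: cells exposed for 96 hours before readout; 0% = vehicle DMSO and 100% = high DMSO killing control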
# [16] = measured here: combination with BGB at IC20, at 0.5 µM
# [17] = measured here: combination with cisplatin at IC20, at 0.5 µM
# [18] = measured here: combo with BGB at IC20, at 0.5 µM
# [19] = measured here: combo with cisplatin at IC20, at 0.5 µM
# [20] = measured here: inhibition with BGB combination, at 0.05 µM
# [21] = measured here: inhibition with cisplatin combination, at 0.05 µM
# [22] = measured here: combination with cisplatin, at 0.5 µM
# [23] = measured here: combination with cisplatin, at 5 µM
# [24] = measured here: BGB combination, at 0.5 µM
# [25] = measured here: BGB combination, at 5 µM
# [26] = measured here: cisplatin combination, at 0.5 µM
# [27] = measured here: cisplatin combination, at 5 µM
# [28] = BGB combination, concentration series, at 5 µM
# [29] = cisplatin combination, concentration series, at 5 µM
# [30] = measured here: combo with BGB IC20
# [31] = measured here: combo with cisplatin IC20
# [32] = cisplatin combination, at 0.5 µM
# [33] = measured here: BGB IC40 combination 0.05 uM, at 0.05 µM
# [34] = measured here: BGB IC40 combination, at 0.05 µM
# [35] = measured here: with BGB IC20 combination, at 0.5 µM
# [36] = measured here: with cisplatin IC20 combination, at 0.5 µM
# [37] = measured here: combination with BGB IC40, at 0.05 µM
smiles,measurement,setting,value
CCC(Sc1nnc2c3ccccc3n(CC)c2n1)C(=O)Nc1ccccc1OC (stereo unspecified),inhibition,[1]; at 0.5 µM,-23.4% (inactive)
same,inhibition,[1]; [16],-38.3%
same,inhibition,[1]; [17],-32%
same,inhibition,[2]; at 0.5 µM,-13.9% (inactive)
same,inhibition,[2]; [18],-20.2%
same,inhibition,[2]; [19],-12.1%
same,inhibition,[3]; at 0.5 µM,1.85% (inactive)
same,inhibition,[3]; [20],-11.2%
same,inhibition,[3]; [21],-1.41%
same,inhibition,[4]; at 0.5 µM,-23.8% (inactive)
same,inhibition,[4]; [22],-34.2%
same,inhibition,[4]; [23],-45.7%
same,inhibition,[5]; at 0.5 µM,-18.3% (inactive)
same,inhibition,[5]; [24],-16.3%
same,inhibition,[5]; [25],-14.5%
same,inhibition,[5]; [26],-37.5%
same,inhibition,[5]; [27],-22%
same,inhibition,[6]; [28],-8.24%
same,inhibition,[6]; at 0.5 µM,0.44% (inactive)
same,inhibition,[6]; [29],11.1%
same,inhibition,[7],10.6% (inactive)
same,inhibition,[7]; [30],14.7%
same,inhibition,[7]; [31],10.3%
same,inhibition,[8]; at 0.5 µM,-2.76% (inactive)
same,inhibition,[8]; [32],-8.44%
same,inhibition,"[8]; cisplatin combination, at 5 µM",-148%
same,inhibition,[8]; [33],-28.4%
same,inhibition,"[8]; single agent, at 5 µM",-15.3%
same,inhibition,[9]; at 0.5 µM,-9.8% (inactive)
same,inhibition,"[9]; cisplatin combo, at 5 µM",-1.17%
same,inhibition,[9]; [34],-28%
same,inhibition,[9]; [22],-27.5%
same,inhibition,"[9]; single agent, at 5 µM",-2.94%
same,inhibition,[10]; at 0.5 µM,-6.26% (inactive)
same,inhibition,[10]; [35],3.68%
same,inhibition,[10]; [36],-13%
same,inhibition,"[10]; single agent, at 0.05 µM",-16.5%
same,inhibition,"[10]; single agent, at 5 µM",1.47%
Cc1ccc([N+](=O)[O-])cc1S(=O)(=O)N(C)/N=C\c1cnc2ccc(Br)cn12,inhibition,"[11]; at 0.5 µM, stronger effect = higher value",61.9% (inactive)
same,inhibition,"[11]; measured here: combination with BGB IC20, at 0.005 µM",-13.3%
same,inhibition,"[11]; measured here: combination with BGB IC40, at 0.005 µM",-40.2%
same,inhibition,[11]; [37],-31.8%
same,inhibition,"[11]; measured here: combination with cisplatin, at 0.5 µM, stronger effect = higher value",56.3%
same,inhibition,"[11]; measured here: combination with cisplatin, at 5 µM, stronger effect = higher value",118%
same,inhibition,"[12]; BGB combo, at 5 µM",99.2%
same,inhibition,[12]; at 0.5 µM,94.3% (active)
same,inhibition,"[12]; cisplatin combo, at 5 µM",99.5%
same,inhibition,[12]; [35],94%
same,inhibition,[12]; [36],93.5%
same,inhibition,"[12]; single agent, at 5 µM",99.5%
same,inhibition,"[13]; BGB IC20 combo, at 0.005 µM",97.1%
same,inhibition,"[13]; BGB IC40 combo, at 0.005 µM",95.5%
same,inhibition,"[13]; BGB IC40 combo, at 0.05 µM",97.1%
same,inhibition,[13]; at 0.5 µM,-13.8% (inactive)
same,inhibition,"[13]; cisplatin combo, at 0.05 µM",97%
same,inhibition,"[13]; cisplatin combo, at 0.5 µM",-12.8%
same,inhibition,"[13]; cisplatin combo, at 5 µM",-10.7%
same,inhibition,"[13]; measured here: 5 uM single agent, at 5 µM",-35%
same,inhibition,[14]; at 0.5 µM,97.7% (active)
same,inhibition,[14]; [37],22.2%
same,inhibition,[14]; [22],94.2%
same,inhibition,[14]; [23],99.5%
same,inhibition,[15]; at 0.5 µM,95.7% (active)
same,inhibition,"[15]; measured here: with BGB IC20, at 0.5 µM",97.6%
same,inhibition,"[15]; measured here: with BGB IC20, at 5 µM",99.7%
same,inhibition,"[15]; measured here: with cisplatin IC20, at 0.5 µM",99.5%
same,inhibition,"[15]; measured here: with cisplatin IC20, at 5 µM",99.8%
same,inhibition,"[15]; single agent, at 5 µM",99.8%
same,inhibition,[1]; at 0.5 µM,94.2% (active)
same,inhibition,[1]; [16],89.1%
same,inhibition,[1]; [17],96.8%
same,inhibition,[2]; at 0.5 µM,92.1% (active)
same,inhibition,[2]; [18],88.3%
same,inhibition,[2]; [19],94.9%
same,inhibition,[3]; at 0.5 µM,64.8% (inactive)
same,inhibition,[3]; [20],-16.8%
same,inhibition,[3]; [21],-30.8%
same,inhibition,[4]; at 0.5 µM,89.4% (active)
same,inhibition,[4]; [22],92.7%
same,inhibition,[4]; [23],91.4%
same,inhibition,[5]; at 0.5 µM,79.4% (inactive)
same,inhibition,[5]; [24],72.5%
same,inhibition,[5]; [25],55.5%
same,inhibition,[5]; [26],86.1%
same,inhibition,[5]; [27],74.6%
same,inhibition,[6]; [28],89.5%
same,inhibition,[6]; at 0.5 µM,74.9% (inactive)
same,inhibition,[6]; [29],96.2%
same,inhibition,[7],80.6% (active)
same,inhibition,[7]; [30],72.4%
same,inhibition,[7]; [31],82.6%
same,inhibition,[8]; at 0.5 µM,-3% (inactive)
same,inhibition,[8]; [32],-27.5%
same,inhibition,"[8]; cisplatin combination, at 5 µM",-30.7%
same,inhibition,[8]; [33],-4.87%
same,inhibition,"[8]; single agent, at 5 µM",-15.9%
same,inhibition,[9]; at 0.5 µM,67.8% (inactive)
same,inhibition,"[9]; cisplatin combo, at 5 µM",70%
same,inhibition,[9]; [34],19.8%
same,inhibition,[9]; [22],52.5%
same,inhibition,"[9]; single agent, at 5 µM",76%
same,inhibition,[10]; at 0.5 µM,98% (active)
same,inhibition,[10]; [35],98.1%
same,inhibition,[10]; [36],97.9%
same,inhibition,"[10]; single agent, at 0.05 µM",-77.2%
same,inhibition,"[10]; single agent, at 5 µM",100%
